Experimental data: PubChem BioAssay (NCATS)
Records with an inconclusive call do not appear. Where a call stands in place of a potency, no number is given. The source made the active and inactive calls. The call rests on the fitted dose curve; in most records, active means well fitted cell-killing curve with a large enough effect; inconclusive means small, poorly fitted or top-dose-only effect, or effect the other way; inactive means flat fitted curve, though single readings scatter.

The compounds below were run on Tov112D (assay: Primary qHTS to identify gynecologic anti-cancer compounds using libraries of approved drugs and bioactive compounds (AID 1345084; further: nearly all actives have a fitted effect of over 55% in size)). Details: Gynecologic cancer cell panel viability, ATPlite luminescence, 48 h; series mostly up to 57.5 µM.
Summary of the method: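 Cells, 1,000 per well, were allowed to settle for 16 h at 37 C before compound addition. Five concentrations were tested for 48 h, and viability was read by ATPlite luminescence after 15 min at room temperature.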
Potency means the concentration at half of the fitted maximal effect.

Compound | Potency
Cc1cn2cc(C(=O)N(C)CCO)cc(N[C@@H]3CCOc4cccc(C)c43)c2n1 | inactive
Cc1nc(Nc2n[nH]c3c2CN(C(=O)N[C@H](CN(C)C)c2ccccc2)C3(C)C)c2sccc2n1 | 8.91 µM (active)
Cc1[nH]nc2ccc(-c3cncc(OC[C@@H](N)Cc4ccccc4)c3)cc12 | 2 µM (active)
O=C(CCCCCCNC(=O)c1cnc(N(c2ccccc2)c2ccccc2)nc1)NO | 28.2 µM (active)
Nc1ncnc2c1c(-c1cnc3[nH]ccc3c1)nn2C1CCCC1 | 5.01 µM (active)
CC(=O)SC[C@@H](C)C(=O)N1CCC[C@H]1C(=O)N[C@@H](Cc1ccccc1)C(=O)O | inactive
C[C@@H](Oc1cc(-c2cnn(C3CCNCC3)c2)cnc1N)c1c(Cl)ccc(F)c1Cl | inactive
Nc1cc(C(F)(F)F)c(-c2cc(N3CCOCC3)nc(N3CCOCC3)n2)cn1 | 2.82 µM (active)
Cc1ccc(C(N)=O)cc1Nc1nccc(-c2cn(C(C)C)c3cnccc23)n1 | 17.8 µM (active)
CC(=O)Nc1sc2c(c1-c1nc3ccccc3s1)CNC2 | inactive
Cc1cn(-c2cc(NC(=O)c3ccc(C)c(Nc4nccc(-c5cccnc5)n4)c3)cc(C(F)(F)F)c2)cn1 | inactive
O=C(c1ccc(Nc2nccc(-c3cc4ccccc4s3)n2)cc1)N1CCC(N2CCCC2)CC1 | inactive
CN1CCC(CNc2ccc3ncc(-c4cccc(OC(F)(F)F)c4)n3n2)CC1 | inactive
CCc1cc2c(cc1N1CCC(N3CCOCC3)CC1)C(C)(C)c1[nH]c3cc(C#N)ccc3c1C2=O | inactive
